Sampled rows, rich in hits. Any-hit rate of the full collection: about 2.8%.
rCAG RNA binder: binders of r(CAG) RNA repeats, primary screen, biochemical, fluorescence; r(CAG) RNA repeat, TO-PRO-1 dye displacement fluorescence; inhibition, % at 3 µM; actives 1.3% (n = 370,000);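 active = inhibition above the plate cutoff, the mean of all test compounds on that plate plus 3 SD, cut at about 35% in these data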;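 also: higher means more dye released from RNA so lower well fluorescence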
sPLA2-III inh: human group III sPLA2 inhibitors, primary screen, biochemical, QFRET, BODIPY PC-A2 liposome substrate; QFRET BODIPY PC-A2 liposome hydrolysis, fluorescence; inhibition, % at 12.2 µM; actives 0.56% (n = 370,000); AID 743126, 2013;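 active = inhibition above mean plus 3 SD of compounds lying within the high and low control bounds, cut at about 19% in these data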
Target sequence (Q9NZ20 whole entry, looked up): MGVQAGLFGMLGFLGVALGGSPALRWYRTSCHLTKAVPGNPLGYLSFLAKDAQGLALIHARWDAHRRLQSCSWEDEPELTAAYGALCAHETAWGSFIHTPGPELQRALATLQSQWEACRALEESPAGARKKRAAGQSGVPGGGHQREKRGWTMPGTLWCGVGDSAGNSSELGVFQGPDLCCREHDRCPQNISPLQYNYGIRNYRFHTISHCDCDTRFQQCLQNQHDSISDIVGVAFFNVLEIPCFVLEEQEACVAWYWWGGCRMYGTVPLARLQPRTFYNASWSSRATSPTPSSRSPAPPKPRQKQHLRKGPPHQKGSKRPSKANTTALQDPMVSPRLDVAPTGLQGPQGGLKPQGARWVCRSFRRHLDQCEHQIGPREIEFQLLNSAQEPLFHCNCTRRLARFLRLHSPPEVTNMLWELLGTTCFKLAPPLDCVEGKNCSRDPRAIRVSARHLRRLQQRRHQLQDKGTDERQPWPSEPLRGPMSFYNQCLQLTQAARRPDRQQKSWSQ
bovine MsrA act: bovine MsrA enzyme activators, primary screen, biochemical, absorbance, HTS. Methionine sulfoxide reductase A (Bos taurus). activation, % at 10.6 µM. AID 602163, 2012. actives 0.3% (n = 360,000). purified bovine MsrA, absorbance read-out; in the data active = activation above about 7.5%
MsrA inhibitor: bovine MsrA enzyme inhibitors, primary screen, biochemical, absorbance, HTS; AID 651718, 2012; inhibition, % at 15.5 µM; actives 0.75% (n = 360,000); Methionine sulfoxide reductase A (Bos taurus); purified bovine MsrA, absorbance read-out; in the data active = inhibition above about 4.5%
rCAG bind conf: small molecules binding CAG repeat RNA – biochemical, fluorescence, confirmation; inhibition, % at 3 µM; shares compounds with rCAG RNA binder; r(CAG) RNA repeat, TO-PRO-1 dye displacement fluorescence; actives 70% (n = 4,300);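 active = inhibition above a per-plate cutoff, the mean inhibition of sample wells plus 3 SD, cut at about 35% in these data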;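 also: loss of TO-PRO-1 fluorescence as compound displaces dye from 1x1 AA loop RNA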
DNA CAG counter: displacement of TO-PRO-1 from CAG DNA duplex, counter-screen for rCAG RNA repeat binder project, biochemical, fluorescence, TO-PRO-1 dye, d(CAG) DNA oligo. shares compounds with rCAG RNA binder. actives 94% (n = 4,300). inhibition, % at 3 µM. AID 652068, 2013. d(CAG) DNA oligo TO-PRO-1 dye displacement;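 active = inhibition above its plate's cutoff, the mean test-well inhibition plus 3 SD, cut at about 4.8% in these data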;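 also: hits displace the dye from DNA and so lower well fluorescence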
DNA CAG DR: inhibitors of DNA CAG/GTC TO-PRO-1 complex, dose response, counter-screen for rCAG RNA repeat binder project, biochemical, fluorescence, TO-PRO-1 dye; shares compounds with rCAG RNA binder; actives 20% (n = 250); DNA CAG/GTC duplex TO-PRO-1 dye displacement fluorescence; AID 686960, 2013; IC50, µM; in the data active = IC50 below about 10 µM
A number is an active result; . = inactive; / = not tested or not shown.

SMILES | rCAG RNA binder | sPLA2-III inh | bovine MsrA act | MsrA inhibitor | rCAG bind conf | DNA CAG counter | others
COc1ccccc1-n1c(C)cc(/C=C2/C(=N)N3C(=NC2=O)SN=C3S(C)(=O)=O)c1C | 79.7 | . | . | . | 77.3 | 42.4
Cc1noc(NS(=O)(=O)c2ccc(NC(=O)CC(C)C)cc2)c1C | . | . | . | . | / | /
COc1ccc(NC(=O)c2cc3ccccc3o/c2=N\NS(=O)(=O)c2ccc(C)cc2)cc1 | . | . | . | . | / | /
O=C1NC(=S)/C(=C\c2ccc(-c3ccccc3Cl)o2)S1 | 80 | . | . | . | 67 | 34
COc1ccc(/C=C(\NC(=O)c2ccc(OC)cc2)C(=O)Nc2ccccc2C(=O)O)cc1 | 39 | . | . | . | . | .
O=C(O)c1cccc(NC(=O)c2ccc(Cl)c(S(=O)(=O)N3CCCCCC3)c2)c1 | 35 | . | . | . | . | 5.4
C(=N\Nc1nc(-c2ccccc2)cs1)/c1ccncc1 | . | . | . | . | / | /
C=CCn1cnc2scc(-c3ccc(C)c(C)c3)c2c1=O | . | . | . | . | / | /
CCOC(=O)c1cc(C#N)c(SCC(=O)Nc2ccc(C(C)=O)cc2)[nH]c1=O | 43 | . | . | . | 44 | 10
C=CCSc1nnc(-c2ccccc2NC(C)=O)c(=O)[nH]1 | . | . | . | . | / | /
CCOC(=O)c1c(NC(C)=O)sc(/C(C)=N/Nc2ccc(C(=O)O)cc2)c1C | 40 | . | . | . | . | .
Cc1cccc(S(=O)(=O)Nc2nc3ccccc3nc2Nc2cccc(C(=O)O)c2)c1 | 52.8 | . | . | . | 56.6 | 20.4
COc1cccc(-n2c(=O)c3ccccc3n3c(=S)[nH]nc23)c1 | . | . | . | . | / | /
O=C(O)C1=C2C(=O)Nc3cccc(c32)C2(C1)C(=O)Nc1ccccc12 (stereo not drawn) | 39.2 | . | . | . | 58.8 | 21.5
O=C1c2cc(O)cc(O)c2C(=O)c2c1cc(O)c([C@@H](CO)CCO)c2O | 53 | . | . | . | 44 | 19
O=C(NC(=S)N1CCN(C2CCCCC2)CC1)c1ccccc1 | . | . | . | . | / | /
O=[N+]([O-])c1ccccc1/C=N/n1c(-c2cccnc2)n[nH]c1=S | . | . | . | . | / | /
CCOC(=O)C1(C)CCN1C(=O)c1ccoc1 (stereo not drawn) | . | . | . | . | / | /
CCCCC(NC(=O)Cc1c(C)c2cc3c(-c4ccccc4)coc3c(C)c2oc1=O)C(=O)O (stereo not drawn) | 36.9 | . | . | . | 65.1 | 24.0
O=C1N/C(=N/S(=O)(=O)Cc2ccccc2)S/C1=C/c1ccc2c(c1)OCO2 | 66.3 | . | . | . | 56.4 | 19.0
COc1ccccc1OCC(=O)Nc1ccc(S(=O)(=O)Nc2onc(C)c2C)cc1 | . | . | . | . | / | /
Cc1ccc([C@H]2C(C(=O)O)=CC[C@@H](c3ccc(C)cc3)N2S(=O)(=O)c2ccccc2C)cc1 | 75 | . | . | . | 62 | 27
CCC(C)(C)c1ccc(Oc2ccc(N)cc2)cc1 | . | . | . | . | / | /
CC(=C/c1ccccc1)/C=N/Nc1nc(N2CCCCC2)nc(N2CCCCC2)n1 | . | . | . | . | / | /
CCOc1cc(/C=C2\SC(=S)N(NS(=O)(=O)c3ccc(C)cc3)C2=O)ccc1O | 70 | . | . | . | 50 | 19
Cc1ccc(-c2nc(Nc3ccc(O)cc3)c3ccccc3n2)cc1 | . | . | . | . | / | /

Source: PubChem (The Scripps Research Institute Molecular Screening Center)
